Whole data set: some 33,000 sequences, median “e-score” near -0.053, cut for the highest 2% near 0.38. The full list was thinned out, with the highest values kept by preference.

For the assay, the target named is T1, SIX1 homeodomain (reference allele) (human, UniProt Q15475 108-198).
T1 sequence: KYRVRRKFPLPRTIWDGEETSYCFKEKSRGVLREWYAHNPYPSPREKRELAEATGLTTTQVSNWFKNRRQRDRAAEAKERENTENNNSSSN
Put plainly: universal protein binding microarray; Universal all-10-mer PBM (8x60K, AMADID 030236), 300 nM GST-tagged protein, Alexa Fluor 488 anti-GST; buffer, salt, pH and temperature not stated (as in Berger); high values mean tight binding. The conditions noted are these: protein: ivt; tags: N-terminal GST; dsDNA, one strand shown. The essentials:
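Binding was expressed as 8-mer E-scores calculated with the Universal PBM Analysis Suite. The GST-tagged homeodomains, made by in vitro transcription/translation, were applied in duplicate at 300 nM final concentration to universal 'all 10-mer' protein binding microarrays (8×60K format).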
As to CACACCAC, the binding signal was 0.206 ± 0.0597 E-score.

As to CAGAACAA, the binding signal came out at 0.176 ± 0.0355 E-score.

For the sequence CAATACCC, the binding signal was determined as 0.387 ± 0.00788 E-score.

As for GCGATAGC, the binding signal was 0.165 ± 0.0972 E-score.

As to CTGTATCA, the binding signal amounted to 0.418 ± 0.0231 E-score.

For TCCATCAA, the binding signal is 0.168 ± 0.0474 E-score.

Turning to ATAGATCC, the binding signal turned out to be 0.302 ± 0.00993 E-score.

In the case of AGGATACT, the binding signal was 0.364 ± 0.0424 E-score.

As for ATCGAAGA, the binding signal amounted to 0.293 ± 0.0315 E-score.

Turning to GAGTAGAC, the binding signal turned out to be 0.214 ± 0.0128 E-score.

For the sequence TAATACCA, the binding signal is 0.37 ± 0.0315 E-score.

In the case of GGGATCCA, the binding signal is 0.375 ± 0.0614 E-score.

AATGTATC: the binding signal is 0.363 ± 0.0137 E-score.

As to GAGATCAC, the binding signal came out at 0.368 ± 0.00856 E-score.

On to AAGCCGGA, for which the binding signal turned out to be 0.159 ± 0.0672 E-score.

On to AGATCCGA, for which the binding signal was 0.276 ± 0.0275 E-score.

Consider ATAATACA, for which the binding signal stood at 0.302 ± 0.0417 E-score.

As for AGAAGATA, the binding signal turned out to be 0.201 ± 0.105 E-score.

Take AATATGGT: the binding signal came to 0.177 ± 0.105 E-score.

Turning to ACAGTGGT, the binding signal amounted to 0.155 ± 0.0272 E-score.

With AGCCAGAT, the binding signal amounted to 0.176 ± 0.0223 E-score.

Turning to GCTGACAC, the binding signal was 0.246 ± 0.0761 E-score.

In the case of CACAGATA, the binding signal came to 0.205 ± 0.00976 E-score.

Regarding CCCTGAGC, the binding signal worked out at 0.178 ± 0.0455 E-score.

On to AGGGATAT, for which the binding signal was 0.45 ± 0.0188 E-score.

In the case of CTATCCGA, the binding signal worked out at 0.33 ± 0.00993 E-score.

Regarding AGATACGC, the binding signal is 0.349 ± 0.00878 E-score.

On to CACACCGC, for which the binding signal came to 0.164 ± 0.108 E-score.

With ATCTAGAT, the binding signal came out at 0.26 ± 0.0531 E-score.

On to ATACCCGA, for which the binding signal turned out to be 0.407 ± 0.00771 E-score.

Consider AACGGATA, for which the binding signal amounted to 0.421 ± 0.0091 E-score.

As for GATACCAC, the binding signal worked out at 0.462 ± 0.0103 E-score.

Regarding ACACCCTC, the binding signal worked out at 0.306 ± 0.00827 E-score.

With ATTATCAA, the binding signal came out at 0.165 ± 0.0524 E-score.

As to AAGCGATA, the binding signal was 0.376 ± 0.0611 E-score.

Consider CTGAGATC, for which the binding signal turned out to be 0.253 ± 0.0174 E-score.

ACACCGTA: the binding signal amounted to 0.344 ± 0.0258 E-score.

On to AGTGATCC, for which the binding signal came to 0.4519 ± 0.00218 E-score.

On to ATCATGAC, for which the binding signal was determined as 0.197 ± 0.0404 E-score.

Regarding GGATCCCC, the binding signal was found to be 0.419 ± 0.0404 E-score.

Turning to AGGATCCG, the binding signal came to 0.308 ± 0.0272 E-score.

On to ATACCCCC, for which the binding signal was 0.454 ± 0.015 E-score.

As for AGAGTATC, the binding signal is 0.465 ± 0.0179 E-score.

For the sequence AGTGAGCC, the binding signal came to 0.225 ± 0.0456 E-score.

With ATGGGATA, the binding signal was determined as 0.36 ± 0.00494 E-score.

Regarding AACCGAGA, the binding signal was 0.162 ± 0.046 E-score.

For the sequence ATAGGGTG, the binding signal came out at 0.161 ± 0.00687 E-score.

As for CGTATACG, the binding signal is 0.317 ± 0.065 E-score.

In the case of CTCGATAC, the binding signal was 0.41 ± 0.0184 E-score.

Take TCATCTCA: the binding signal was found to be 0.298 ± 0.0135 E-score.

With ACTATCCG, the binding signal worked out at 0.35 ± 0.00425 E-score.

In the case of ACTATCTG, the binding signal worked out at 0.178 ± 0.0443 E-score.

As to CGCTATAC, the binding signal is 0.254 ± 0.0251 E-score.

GTGTATCA: the binding signal came to 0.4623 ± 0.00404 E-score.

Take AACACCCC: the binding signal was found to be 0.268 ± 0.0366 E-score.

Take ATGAGAAG: the binding signal worked out at 0.176 ± 0.0788 E-score.

As for CGGGATCA, the binding signal is 0.417 ± 0.0124 E-score.

Turning to CCATCTGA, the binding signal was found to be 0.259 ± 0.0253 E-score.

For CAAGTATC, the binding signal was 0.378 ± 0.0659 E-score.

Regarding AACCGGAT, the binding signal is 0.316 ± 0.00955 E-score.

Take CATCCTCC: the binding signal is 0.153 ± 0.0426 E-score.

Take CCGGTAAA: the binding signal was 0.157 ± 0.034 E-score.

As to GAGATAGA, the binding signal turned out to be 0.183 ± 0.00408 E-score.

Turning to GGGTATCA, the binding signal was determined as 0.4971 ± 0.0012 E-score.

Take CTCTACAC: the binding signal turned out to be 0.163 ± 0.00511 E-score.

Regarding ATATATGA, the binding signal amounted to 0.233 ± 0.0893 E-score.

Regarding CCGATCGA, the binding signal was determined as 0.264 ± 0.0353 E-score.

For the sequence AATGTGAT, the binding signal amounted to 0.178 ± 0.0316 E-score.

For the sequence CCGATCCA, the binding signal came out at 0.29 ± 0.0686 E-score.

As to CGCTGATC, the binding signal turned out to be 0.279 ± 0.0361 E-score.

With ATACCTAT, the binding signal was determined as 0.398 ± 0.0488 E-score.

Consider AGATAAAG, for which the binding signal turned out to be 0.183 ± 0.0397 E-score.

Take ATACACAT: the binding signal was determined as 0.289 ± 0.00303 E-score.

Regarding GATCCAAA, the binding signal is 0.207 ± 0.0442 E-score.

On to TAATACTA, for which the binding signal was 0.276 ± 0.0717 E-score.

As to ATCGCTAG, the binding signal worked out at 0.279 ± 0.0337 E-score.

In the case of GTATTCTA, the binding signal is 0.191 ± 0.00249 E-score.

As to GATAGTCA, the binding signal is 0.189 ± 0.0298 E-score.

Consider AAGATATT, for which the binding signal was 0.214 ± 0.124 E-score.

With AACCGATC, the binding signal turned out to be 0.335 ± 0.00772 E-score.

GAATACCC: the binding signal was 0.368 ± 0.0333 E-score.

For the sequence CATCCACG, the binding signal is 0.183 ± 0.0475 E-score.

On to TATCATCA, for which the binding signal worked out at 0.412 ± 0.0218 E-score.

Regarding GGGAGATA, the binding signal is 0.3342 ± 0.000849 E-score.

As to ATCCGGGA, the binding signal worked out at 0.295 ± 0.0471 E-score.

In the case of GATTATGA, the binding signal was determined as 0.205 ± 0.0352 E-score.

Turning to GTATTAGA, the binding signal was 0.237 ± 0.0563 E-score.

Regarding CGATCGGA, the binding signal came out at 0.24 ± 0.0149 E-score.

On to CGTATAAC, for which the binding signal stood at 0.204 ± 0.0505 E-score.

Consider CTACACCC, for which the binding signal turned out to be 0.263 ± 0.044 E-score.

CCCCTTCC: the binding signal amounted to 0.164 ± 0.0967 E-score.

As for ACCTATAT, the binding signal worked out at 0.195 ± 0.0849 E-score.

For CCAGGGTA, the binding signal is 0.221 ± 0.0174 E-score.

As for AGATCCCA, the binding signal was 0.213 ± 0.0026 E-score.

ATCATATG: the binding signal was found to be 0.281 ± 0.0284 E-score.

As for CGGTATGA, the binding signal came to 0.225 ± 0.00643 E-score.

On to ATATCTCG, for which the binding signal was found to be 0.378 ± 0.0423 E-score.

For the sequence AGAAGTAT, the binding signal turned out to be 0.297 ± 0.117 E-score.

For the sequence CCGTATAA, the binding signal was 0.226 ± 0.0709 E-score.

Regarding GTATATAA, the binding signal is 0.245 ± 0.0101 E-score.

As for TATCGAGA, the binding signal is 0.293 ± 0.0133 E-score.

Consider ACCATGTA, for which the binding signal stood at 0.197 ± 0.0756 E-score.

Take CGGGATAA: the binding signal was 0.17 ± 0.0308 E-score.

For ATGTATAA, the binding signal stood at 0.154 ± 0.0486 E-score.

Regarding ATTGATAG, the binding signal was 0.288 ± 0.0226 E-score.

CAATACCA: the binding signal was found to be 0.375 ± 0.0246 E-score.

Consider ATCCACTG, for which the binding signal was determined as 0.152 ± 0.0476 E-score.

ATGACACG: the binding signal was 0.289 ± 0.0161 E-score.

Consider ATACGGCC, for which the binding signal came out at 0.344 ± 0.0108 E-score.

For the origin of these results see PMC10668032, “Altered binding affinity of SIX1-Q177R correlates with enhanced WNT5A and WNT pathway effector expression in Wilms tumor”.
